For one assay, the target named is RNF122. Description: pooled miR-30 sensor sort-seq; sequence = guide strand. The conditions noted are these: shRNA.
ATCCGTATCGCTCACTCTGTGC: the sensor-assay potency score (higher = more potent) is -0.963.

As for TATATCCGTATCGCTCACTCTG, the sensor-assay potency score (higher = more potent) is -0.842.

TTTGCTGATAAAATAGCAGCAG: the sensor-assay potency score (higher = more potent) was -0.0269.

In the case of ATAATTGTAACTTCTTGGCATC, the sensor-assay potency score (higher = more potent) is -0.737.

The next assay concerns the target RNF125. Described as above. The following applies: shRNA.
For TATCTATGTACTTCTGACAAGT, the sensor-assay potency score (higher = more potent) is -0.831.

For the sequence TAGACTGGTAGCAATACAGGAA, the sensor-assay potency score (higher = more potent) is -0.258.

Consider TAGTGGTCCATACTTATCTATG, for which the sensor-assay potency score (higher = more potent) is -1.8.

Regarding TTATACTCTGATTTCATTCTTT, the sensor-assay potency score (higher = more potent) was 0.204.

TTATCTATGTACTTCTGACAAG: the sensor-assay potency score (higher = more potent) was -1.25.

The sequence TTGTTGTTCTTTAGACTGGTAG displayed a sensor-assay potency score (higher = more potent) of -0.623.

As to TTCTTGTAGTGGTCCATACTTA, the sensor-assay potency score (higher = more potent) was -0.891.

The sequence ATACTTATCTATGTACTTCTGA returned a sensor-assay potency score (higher = more potent) of 0.546.

Consider ATGTACTTCTGACAAGTCCGAA, for which the sensor-assay potency score (higher = more potent) was -1.03.

Turning to TACTTATCTATGTACTTCTGAC, the sensor-assay potency score (higher = more potent) is -0.698.

TGTACTTCTGACAAGTCCGAAT displayed a sensor-assay potency score (higher = more potent) of -0.85.

The sequence TTGTTCTTTAGACTGGTAGCAA yielded a sensor-assay potency score (higher = more potent) of -0.126.

(Values after the OligoGym collection.)
Note: reference of the scale not given here.
